MIN6 prolif: inducers of beta-cell replication in MIN6 cells; MIN6 cells proliferation, ATPlite luminescence, 48 h; cells starved in 0.2% serum; 100% = growth in 10% serum; proliferation, % at 10 µM; actives 0.29% (n = 330,000); AID 2380;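 active = compounds whose signal lies at least 3.5 SD above the mean of all wells on their plate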
p-CIP stab down: p/CIP protein destabilization. decrease of EGFP signal, % at 10 µM. F442A p/CIP-EGFP cells, EGFP fluorescence, 16 h. Q05BA5. actives 0.01% (n = 290,000);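 active = EGFP signal decrease of at least 30% at 10 µM or well 3 SD below plate mean, unless failing retest; inactive = the rest, including hits failing retest or dose response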
GRIN3A LBD mod: modulates the human NR3A ligand-binding domain; Tm shift relative to glycine control, % at 25 µM; actives 2.5% (n = 340,000); NR3A LBD differential scanning fluorimetry, Tm shift; 0% = protein alone, 100% = glycine-bound protein; AID 1259313;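 active = melting temperature shift of at least 10% of the positive control shift, at one fixed dose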
MPTP block: blocks calcium-induced mitochondrial swelling. actives 1.4% (n = 360,000). AID 602449. inhibition, % at 10 µM. isolated mouse mitochondria, Ca2+ swelling absorbance, 30 min;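 active = inhibition of 50% or more, scaled per plate between neutral and stimulator controls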
FAS TE block: blocks the thioesterase domain of human fatty acid synthase; recombinant FAS-TE, OMFH fluorogenic substrate, fluorescence endpoint; inhibition, % at 15 µM; actives 0.67% (n = 360,000); AID 602261;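 active = compounds whose normalised, plate-corrected inhibition of enzyme fluorescence in the single-dose primary screen is 50% or more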
MPTP counter: membrane potential counter-screen of mitochondrial pore inhibitors; actives 78% (n = 5,000); isolated mitochondria, Rhodamine 123 fluorescence; inhibition, % at 10 µM; shares compounds with MPTP block; in the data active = inhibition above about 22%
MPTP abs DR: MPTP inhibition, dose response swelling confirmation | shares compounds with MPTP block | actives 58% (n = 780) | isolated mitochondria swelling, absorbance | IC50, µM; in the data active = IC50 below about 20 µM
MPTP cs DR: active in counter-screen for permeability transition pore inhibitors; actives 49% (n = 780); shares compounds with MPTP block; IC50, µM; isolated mitochondria counterscreen, fluorescence read-out; in the data active = IC50 below about 80 µM
Each line names hits and unclear results; the compound was inactive in the other large screens (follow-up assays come after a bar, where shown). The list is not random: actives were taken first. Their share in the collection is about 4.1%.

O=C(/C=C/C(Cl)(Cl)Cl)Nc1ccc(Cl)cc1	MPTP block 96 (no result: MIN6 prolif, p-CIP stab down) | MPTP counter 102
COCCN(C(=O)COC(=O)c1ccc2c(c1)OCO2)c1c(N)n(Cc2ccccc2)c(=O)[nH]c1=O	none (no result: MIN6 prolif, p-CIP stab down, GRIN3A LBD mod)
CCc1sc(C(C2C(=O)CC(C)(C)CC2=O)C2C(=O)CC(C)(C)CC2=O)cc1[N+](=O)[O-]	none
CN(C)CCNC(=O)c1ccc(Sc2ccc(Br)cc2)c([N+](=O)[O-])c1	MPTP block 102 | MPTP counter inactive | MPTP abs DR 5.8 | MPTP cs DR inactive
O=C(Nc1ccccc1)Nc1nnc(SCc2ccc(Cl)cc2)s1	GRIN3A LBD mod 35, MPTP block 86 | MPTP counter 33
O=C(Nc1cccs1)Nc1ccc(F)cc1F	none
COc1ccc(OCc2nc3ccc(S(=O)(=O)Nc4ccccc4Cl)cc3[nH]2)cc1	none
Cc1ccc(C)c(NC(=S)NCCc2c[nH]c3ccccc23)c1	none
S=C(Nc1ccc(Oc2ccccc2)cc1)NC1CCCCCC1	GRIN3A LBD mod 11, MPTP block 96 (no result: MIN6 prolif) | MPTP counter 89
COc1cc(OC)cc(C(=O)/C=C2\Sc3ccccc3N2C)c1	none
O=C(CN(CC1CCCO1)C(=O)CNS(=O)(=O)c1ccccc1)NCc1ccc(F)cc1 (stereo not given)	none
COc1ccc(OC)c(N2C(=O)c3ccccc3C2c2nnnn2-c2ccc3c(c2)OCCO3)c1 (stereo not given)	none (no result: MIN6 prolif, p-CIP stab down, GRIN3A LBD mod)
OCCN1CCN(C2Cc3cc(Cl)ccc3Sc3ccc(Cl)cc32)CC1 (stereo not given) (tested in a mixture with another compound)	MPTP block 84 | MPTP counter inactive
N#Cc1ccc(OCC(=O)Nc2ccncc2)cc1	none
COc1cccc(CNC(=O)[C@H](CCSC)NC(=O)N2CCn3c2nc2ccccc23)c1	none
CC(=O)Nc1ccc2c(c1)OCO2	none
COc1cc([N+](=O)[O-])ccc1NC(=O)Nc1cnccn1	none
CC(On1c(-c2ccccc2)nc2ccc(Cl)cc21)C(=O)O (stereo not given)	none
COc1ccc(NC(=S)Nc2cccc(S(=O)(=O)N3CCCCC3)c2)cc1	MPTP block 68 | MPTP counter 88
Fc1ccc(CNC(=S)Nc2ccc(Cl)cc2)cc1	MPTP block 65.2 | MPTP counter 95.4
COC(=O)c1cc(=O)nc(NN=C2c3ccccc3-c3ccccc32)s1	MPTP block 58 (no result: MIN6 prolif, p-CIP stab down, GRIN3A LBD mod) | MPTP counter 51
O=C(C1CCC(CNS(=O)(=O)c2ccccc2)CC1)N1CCOCC1 (stereo not given)	none
COc1ccccc1CNc1nc(NCc2ccccc2SC)c2sccc2n1	MPTP block 85 (no result: MIN6 prolif, p-CIP stab down, GRIN3A LBD mod) | MPTP counter 84
COc1cc2ccccc2cc1C(=O)N1CCc2ccccc21	none (no result: p-CIP stab down)
O=C(Nc1ccc(F)c(Cl)c1)Nc1csc2ccccc12	GRIN3A LBD mod 39, MPTP block 76 | MPTP counter 68
CCN(c1ccccc1)S(=O)(=O)c1cc(C(=O)Nc2ccc(Br)cc2)ccc1F	MPTP block 97 | MPTP counter 89
N#Cc1ccc(C(=O)Nc2cc(S(=O)(=O)N3CCOCC3)ccc2N2CCCC2)cc1	none (no result: p-CIP stab down)
O=C(NCCN1C(=O)S/C(=C\c2ccc(Cl)c(Cl)c2)C1=O)c1ccc2c(c1)C(=O)N(Cc1ccncc1)C2=O	MPTP block 56 | MPTP counter 20
Cc1ccc(OCC(=O)NCCC2=CCCCC2)cc1	none
CN(C)S(=O)(=O)Oc1cccc(C(=O)Nc2cccc(Cl)c2)c1	none
Oc1c(Br)cc(Br)cc1CNc1ccc(F)cc1	GRIN3A LBD mod 11, MPTP block 78 | MPTP counter 81
CC(=O)c1c(C)oc2c1cc(NS(=O)(=O)c1ccc(C(=O)O)cc1)c1ccccc12	none
Cc1cc(/C=C2/SC(=S)N(c3cccc(C(F)(F)F)c3)C2=O)c(C)n1-c1cccnc1	MPTP block 105 (no result: p-CIP stab down) | MPTP counter 87
COCCN(C(=O)C(C)C)c1nnc(-c2cccc(C)c2)s1	none
CC(C)c1ccc(CC(=O)N2CCC2(C)C(=O)NS(=O)(=O)c2cccc(OC(F)F)c2)cc1 (stereo not given)	none (no result: MIN6 prolif, p-CIP stab down, GRIN3A LBD mod)
Cc1cccc(NC(=O)CSc2nnc(-c3ccco3)n2CC2CCCO2)n1 (stereo not given)	none
CC(NC(=O)C1CCN(C(=O)[C@@H]2Cc3ccccc3CN2)CC1)c1ccccc1 (stereo not given in full)	none
CCOc1cc(CNCc2ccccc2)ccc1OCc1ccc(Cl)cc1	MPTP block 68 | MPTP counter 73
COc1ccc(-c2[nH]c(-c3cc(OC)c4c(c3)OCO4)nc2-c2ccccc2)cc1	MPTP block 95 | MPTP counter 69
OC(CNCc1ccc(Cl)cc1)(c1ccccc1)c1ccc(F)cc1 (stereo not given)	MPTP block 73 | MPTP counter inactive | MPTP abs DR 18 | MPTP cs DR 25
CCCc1[nH]c2ccc(C#N)cc2c1CCC	MPTP block 69 | MPTP counter 86
CCc1ccc(OCC(=O)Nc2ccncc2)c(Br)c1	MPTP block 78.8 | MPTP counter 80.1
COc1cccc(-c2cc3nc(NCCN4CCCC4)n(C)c(=O)c3s2)c1	none (no result: MIN6 prolif, p-CIP stab down, GRIN3A LBD mod)
CCOC(=O)C1CCCN(C(=O)c2oc3ccccc3c2C)CC1 (stereo not given)	none (no result: MIN6 prolif, p-CIP stab down, GRIN3A LBD mod)
Oc1ccc(C[C@@H]2CNCCN2CCc2cccc3ccccc23)cc1	MPTP block 84 (no result: p-CIP stab down) | MPTP counter inactive | MPTP abs DR 14 | MPTP cs DR inactive
NC(=O)CCCn1c(C(=O)c2ccc(Cl)cc2)c2ccc(C(F)(F)F)cc2[n+]1[O-]	none (no result: p-CIP stab down)
Cc1ccc2[nH]c(C(=O)N/N=C/c3ccc([N+](=O)[O-])cc3)c(C)c2c1	GRIN3A LBD mod 20, MPTP block 51 | MPTP counter 74
Cc1cc(C(C)(C)C)ccc1OCCCCN1CCCC1	MPTP block 51 | MPTP counter inactive | MPTP abs DR 6.8 | MPTP cs DR 13
O=C(COc1ccc2ccccc2c1Br)Nc1ccncc1	GRIN3A LBD mod 13.6, MPTP block 91.9 | MPTP counter 81.6
O=C(O)CCCCCN1C(=O)/C(=C\c2ccc(-c3ccc(Cl)cc3)o2)SC1=S	MPTP block 88 | MPTP counter 47
CCOC(=O)N1CCC(=NNc2ccnc3cc(Cl)ccc23)CC1	none
COc1ccc(C2=Nc3ccccc3N(C(=O)c3ccc(C)cc3)C2C(=O)Nc2c(C)cccc2C)cc1 (stereo not given)	none (no result: MIN6 prolif, p-CIP stab down, GRIN3A LBD mod, FAS TE block)
CN(C)CCN(C(=O)/C=C/c1cccs1)c1nc2c(F)cc(F)cc2s1	MPTP block 102 | MPTP counter inactive
S=C(Nc1ccc(Cl)cc1)Nc1cccc2cnccc12	MPTP block 102.3 | MPTP counter 93.2
